In all, about 39,000 compounds went through this assay and about 3,300 (8.5%) were called active. Shown is part of a subset that was picked to be rich in actives.

For the assay, the system named is HepG2. The experiment in a line: cytotoxicity call (relative viability < 0.9). Conditions: 10 µM.
Take `C[C@H](CO)N1C[C@H](C)[C@H](CN(C)CC2CCCCC2)Oc2ccc(NC(=O)Nc3cccc4ccccc34)cc2C1=O`: the cytotoxicity call was “inactive”.
For `C[C@@H]1CN([C@H](C)CO)C(=O)Cc2cc(NC(=O)Nc3cccc4ccccc34)ccc2O[C@H]1CN(C)Cc1ccncc1`, the cytotoxicity call was “inactive”.
For the compound `C[C@H]1CCCCO[C@H](CN(C)Cc2ccc3c(c2)OCO3)[C@@H](C)CN([C@@H](C)CO)C(=O)c2cc(NC(=O)Nc3ccc(F)cc3)ccc2O1`, the cytotoxicity call is “active”.
On to `C[C@H](CO)N1C[C@H](C)[C@@H](CN(C)C(=O)Nc2ccc3c(c2)OCO3)Oc2ccc(NC(=O)CCN3CCOCC3)cc2CC1=O`, for which the cytotoxicity call was “inactive”.
With `C[C@@H]1CN([C@@H](C)CO)C(=O)Cc2cc(NC(=O)c3ccncc3)ccc2O[C@H]1CN(C)S(=O)(=O)c1cccs1`, the cytotoxicity call was “inactive”.
With `COc1ccccc1CNC(=O)C[C@H]1C[C@H]2c3cc(NS(=O)(=O)c4ccc(F)cc4)ccc3O[C@H]2[C@@H](CO)O1`, the cytotoxicity call is “inactive”.
On to `COc1ccc(CN(C)C[C@H]2OCCCC[C@@H](C)Oc3ccc(NC(=O)NC4CCCCC4)cc3C(=O)N([C@@H](C)CO)C[C@@H]2C)cc1`, for which the cytotoxicity call is “inactive”.
Take `Nc1ncnc2c1c(I)cn2[C@@H]1O[C@H](CO)[C@@H](O)[C@H]1O`: the cytotoxicity call was “active”.
The value for `C[C@H](CO)N1C[C@H](C)[C@@H](CN(C)S(=O)(=O)c2cn(C)cn2)Oc2c(NC(=O)c3nc4ccccc4s3)cccc2C1=O` was “inactive”.
The value for `CC(C)NC(=O)Nc1ccc2c(c1)C(=O)N([C@H](C)CO)C[C@@H](C)[C@H](CN(C)Cc1ccc(Oc3ccccc3)cc1)O2` was “inactive”.
The value for `Cc1c(CN2CCN(C(=O)[C@H](C)O)CC2)sc2c(N3CCOCC3)nc(-c3cnc(N)nc3)nc12` was “active”.
Take `Cc1noc(C)c1S(=O)(=O)N(C)C[C@H]1OCCCC[C@H](C)Oc2ccc(NC(=O)Nc3ccc(C(F)(F)F)cc3)cc2C(=O)N([C@@H](C)CO)C[C@@H]1C`: the cytotoxicity call is “active”.
With `C[C@H]1CN([C@@H](C)CO)C(=O)c2cccc(NC(=O)NC3CCCCC3)c2O[C@H]1CN(C)Cc1ccc(C(=O)Nc2ccccc2N)cc1`, the cytotoxicity call was “inactive”.
In the case of `O=c1[nH]ccn(-c2ccccc2)c1=O`, the cytotoxicity call is “active”.
In the case of `COc1ccc(S(=O)(=O)Nc2ccc3c(c2)C(=O)N([C@@H](C)CO)C[C@H](C)[C@H](CN(C)C(=O)NC(C)C)O3)cc1`, the cytotoxicity call is “inactive”.
The value for `C[C@H]1CN([C@@H](C)CO)C(=O)Cc2cc(NS(C)(=O)=O)ccc2O[C@H]1CN(C)C` was “inactive”; that for `C[C@H](CO)N1C[C@H](C)[C@H](CN(C)Cc2ccccc2)Oc2ccc(NC(=O)CCCCCC(=O)Nc3ccccc3N)cc2CC1=O` was “inactive”; that for `O=C(O)CN(CCN(CC(=O)O)CC(=O)O)CCN(CC(=O)O)CC(=O)O` was “inactive”.
Consider `CCOC(=O)N1CCN(C(=O)CN(C)S(=O)(=O)c2ccc3c(c2)c(=O)n(C)c(=O)n3C)CC1`, for which the cytotoxicity call was “inactive”.
With `COc1ccc(NC(=O)N(C)C[C@@H]2OCCCC[C@H](C)Oc3ccc(NC(=O)c4ccncc4)cc3C(=O)N([C@@H](C)CO)C[C@H]2C)cc1`, the cytotoxicity call was “inactive”.
The value for `O=C(C[C@@H]1C=C[C@@H](NC(=O)c2ccncc2)[C@@H](CO)O1)NCc1ccncn1` was “inactive”; that for `C[C@@H]1CN([C@@H](C)CO)C(=O)c2cc(Br)cnc2O[C@@H]1CN(C)C(=O)CN1CCOCC1` was “inactive”; that for `Cc1noc(C)c1S(=O)(=O)Nc1cccc2c1O[C@@H](CN(C)Cc1ccc(Oc3ccccc3)cc1)[C@@H](C)CN([C@@H](C)CO)C2=O` was “inactive”.
`C[C@@H]1CCCCO[C@H](CN(C)S(C)(=O)=O)[C@H](C)CN([C@@H](C)CO)C(=O)c2cc(NS(C)(=O)=O)ccc2O1`: the cytotoxicity call was “inactive”.
The value for `COc1ccc([Si](C)(C)[C@H]2[C@H](CC(=O)N(CCO)Cc3ccccc3)O[C@@]3(C(=O)N(Cc4ccc(N5CCC5=O)cc4)c4ccccc43)[C@@H]2C)cc1` was “inactive”; that for `C[C@@H]1CN([C@H](C)CO)C(=O)c2cc(NS(=O)(=O)c3cn(C)cn3)ccc2O[C@@H]1CN(C)Cc1ccccc1` was “inactive”.
Consider `Cc1ccc(S(=O)(=O)Nc2ccc3c(c2)C(=O)N([C@@H](C)CO)C[C@@H](C)[C@@H](CN(C)C(=O)NC(C)C)O3)cc1`, for which the cytotoxicity call is “inactive”.
On to `C[C@@H]1CN([C@@H](C)CO)C(=O)c2cccc(NC(=O)Nc3ccc(C(F)(F)F)cc3)c2O[C@H]1CN(C)C(=O)Nc1ccc2c(c1)OCO2`, for which the cytotoxicity call is “inactive”.
For `O=C1c2c(O)cccc2Cc2cccc(O)c21`, the cytotoxicity call is “inactive”.
As to `Cc1noc(C)c1NC(=O)Nc1ccc2c(c1)C(=O)N([C@H](C)CO)C[C@H](C)[C@H](CN(C)Cc1ccc(C(F)(F)F)cc1)O2`, the cytotoxicity call is “inactive”.
On to `CCC(C)n1ncn(-c2ccc(N3CCN(c4ccc(OCC5COC(Cn6cncn6)(c6ccc(Cl)cc6Cl)O5)cc4)CC3)cc2)c1=O.Cl.Cl` (stereo not drawn), for which the cytotoxicity call is “active”.
For `C[C@@H]1CN([C@H](C)CO)C(=O)c2cc(NC(=O)Cc3cn(C)c4ccccc34)ccc2O[C@H]1CN(C)Cc1ccc(C(F)(F)F)cc1`, the cytotoxicity call is “inactive”.
Turning to `COc1ccc(CN(C)C[C@@H]2Oc3ccc(NC(=O)Cn4cnnn4)cc3CC(=O)N([C@H](C)CO)C[C@H]2C)cc1`, the cytotoxicity call is “inactive”.
In the case of `O=C1CO[C@H]2CN(S(=O)(=O)c3ccccc3)C[C@@H]2N1`, the cytotoxicity call was “inactive”.
With `C[C@H]1CN([C@@H](C)CO)C(=O)c2cccc(NC(=O)Nc3cccc4ccccc34)c2O[C@H]1CN(C)Cc1ccc2c(c1)OCO2`, the cytotoxicity call is “inactive”.
Regarding `C[C@@H]1CCCCO[C@H](CN(C)C(=O)Cc2ccccc2)[C@@H](C)CN([C@H](C)CO)C(=O)c2cc(NC(=O)Cc3ccccc3)ccc2O1`, the cytotoxicity call is “inactive”.
In the case of `COCC(=O)Nc1ccc2c(c1)C(=O)N(C)C[C@H](OC)[C@H](C)CN(Cc1ccccc1OC)[C@H](C)CO2`, the cytotoxicity call was “inactive”.
As to `Cn1cnc([N+](=O)[O-])c1Sc1[nH]cnc2ncnc1-2`, the cytotoxicity call is “active”.
Consider `C[C@H]1CN([C@@H](C)CO)C(=O)c2cc(NS(=O)(=O)c3ccc(Cl)cc3)ccc2O[C@@H]1CN(C)Cc1ccc(C(F)(F)F)cc1`, for which the cytotoxicity call was “inactive”.
On to `CCO[C@@H]1OC(C(=O)N2CCN(Cc3ccccc3)CC2)=C[C@H](c2ccc(Br)cc2)[C@H]1CCCOC(=O)NCCCCCC(=O)NO`, for which the cytotoxicity call is “inactive”.
For the compound `C[C@H]1CCCCO[C@@H](CN(C)S(=O)(=O)c2ccc(Cl)cc2)[C@@H](C)CN([C@@H](C)CO)C(=O)c2cc(NC(=O)CCC(F)(F)F)ccc2O1`, the cytotoxicity call is “inactive”.
Turning to `Cc1noc(C)c1S(=O)(=O)N(C)C[C@H]1Oc2c(NS(=O)(=O)c3ccccc3)cccc2C(=O)N([C@@H](C)CO)C[C@H]1C`, the cytotoxicity call was “inactive”.
Take `CC1(C)CC[C@]2(C(=O)O[C@@H]3O[C@H](CO[C@@H]4O[C@H](CO)[C@@H](O)[C@H](O)[C@H]4O)[C@@H](O)[C@H](O)[C@H]3O)CC[C@]3(C)C(=CC[C@H]4[C@@]5(C)CC[C@H](O[C@@H]6OC[C@H](O)[C@H](O)[C@H]6O)C(C)(C)[C@@H]5CC[C@]43C)[C@@H]2C1`: the cytotoxicity call was “inactive”.
The value for `N#CN=C1NC(=O)CC(=O)N1` was “inactive”; that for `COc1ccc(C#Cc2ccc3c(c2)O[C@@H](CN(C)C(=O)c2ccccn2)[C@H](C)CN([C@H](C)CO)S3(=O)=O)cc1` was “inactive”.
With `COc1ccc(CN(C)C[C@@H]2Oc3ccc(NC(=O)Nc4ccc(C(F)(F)F)cc4)cc3C(=O)N([C@@H](C)CO)C[C@H]2C)cc1`, the cytotoxicity call was “active”.
The value for `O.O=C([O-])CC(O)(CC(=O)[O-])C(=O)[O-].[Li+].[Li+].[Li+]` was “inactive”; that for `Cc1ccc(S(=O)(=O)Nc2ccc3c(c2)C(=O)N([C@H](C)CO)C[C@H](C)[C@H](CN(C)Cc2ccc(Cl)c(Cl)c2)OCCCC[C@@H](C)O3)cc1` was “active”.
Take `Cc1ccc2ncccc2c1`: the cytotoxicity call was “inactive”.
In the case of `COc1ccccc1-c1cnc2c(c1)C(=O)N([C@@H](C)CO)C[C@@H](C)[C@@H](CN(C)C(=O)c1cccnc1)O2`, the cytotoxicity call is “inactive”.
For the compound `O=C1N[C@@H]2[C@@H](O)[C@@H](O)[C@H](O)[C@@H](CO)N2C1=O`, the cytotoxicity call is “inactive”.
Take `Cc1noc(C)c1NC(=O)Nc1ccc2c(c1)C(=O)N([C@H](C)CO)C[C@H](C)[C@@H](CN(C)Cc1ccc(-c3ccccc3)cc1)O2`: the cytotoxicity call is “inactive”.
As to `C[C@@H]1CCCCO[C@H](CN(C)Cc2ccccc2)[C@@H](C)CN([C@H](C)CO)C(=O)c2cc(NC(=O)Nc3ccc(C(F)(F)F)cc3)ccc2O1`, the cytotoxicity call is “active”.
In the case of `COc1cc([C@H]2OC[C@](O)(Cc3ccc(O[C@@H]4O[C@H](CO)[C@@H](O)[C@H](O)[C@H]4O)c(OC)c3)[C@@H]2CO)ccc1O`, the cytotoxicity call is “inactive”.
Turning to `COc1ccc(S(=O)(=O)N(C)C[C@@H]2Oc3ccc(NS(=O)(=O)c4ccc(C)cc4)cc3CC(=O)N([C@H](C)CO)C[C@@H]2C)cc1`, the cytotoxicity call is “inactive”.
Take `C[C@@H]1CN([C@@H](C)CO)C(=O)c2cccc(NC(=O)C3CCCCC3)c2O[C@H]1CN(C)Cc1ccc(-c2ccccc2)cc1`: the cytotoxicity call was “inactive”.
The value for `C[C@@H]1CN([C@H](C)CO)C(=O)c2cccc(NC(=O)Nc3ccc(F)cc3)c2O[C@@H]1CN(C)Cc1ccc(C(=O)Nc2ccccc2N)cc1` was “inactive”; that for `C[C@H](CO)N1C[C@H](C)[C@@H](CN(C)C(=O)C2CCCCC2)OCCCC[C@H](C)Oc2ccc(NC(=O)Nc3cccc4ccccc34)cc2C1=O` was “inactive”; that for `COCCNC(=O)C[C@H]1CC[C@@H]2[C@H](COC[C@H](O)CN2C(=O)Nc2ccccc2OC)O1` was “active”.
The value for `C[C@@H]1CCCCO[C@@H](CN(C)S(=O)(=O)c2cccs2)[C@@H](C)CN([C@@H](C)CO)C(=O)c2cc(NC(=O)NC3CCCCC3)ccc2O1` was “inactive”; that for `O=C(C[C@H]1CC[C@@H]2[C@H](COC[C@H](O)CN2S(=O)(=O)c2ccccc2)O1)N1CCc2ccccc2C1` was “inactive”.
The value for `C[C@@H]1CN([C@@H](C)CO)C(=O)Cc2cc(NC(=O)CCN3CCOCC3)ccc2O[C@H]1CN(C)C(=O)Nc1ccccc1` was “inactive”.
Regarding `C[C@@H]1CN([C@H](C)CO)S(=O)(=O)c2ccc(C#Cc3cccnc3)cc2O[C@H]1CN(C)CC1CCCC1`, the cytotoxicity call was “inactive”.
For the compound `C[C@@H]1CN([C@@H](C)CO)C(=O)c2cccc(NC(=O)c3nc4ccccc4s3)c2O[C@H]1CN(C)Cc1ccc(C(=O)Nc2ccccc2N)cc1`, the cytotoxicity call was “inactive”.
